In all, about 5,500 compounds went through this assay and about 2,000 (36%) were called active. Roughly 18% stayed inconclusive and do not appear here. No stated cut-off is given here; in the data, active means normalized growth mostly below about 0.91 (no sharp cut-off); inconclusive means no clear call, values can overlap the other calls; inactive means mostly above about 0.92. The list shows a part of the results.
Assay: chemical genetic growth profiling, strain panel (AID 1159580);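 further: tested at 20 µM; growth read once vehicle control cultures reached saturation at 30 °C; 1 = growth at the plate median or of vehicle wells; lower values mean less growth of the strain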
Settings: growth OD

Measured: normalized growth

NC(N)=O
inactive: S. cerevisiae deletion strains, locus YJR075W, strain HOC1, active compounds read low 1.02 | S. cerevisiae deletion strains, locus YKL009W, strain mrt4, active compounds read low 1 | S. cerevisiae deletion strains, locus YKL068W, active compounds read low 0.992 | S. cerevisiae deletion strains, locus YKL085W, strain MDH1 (second series), active compounds read low 0.994 | S. cerevisiae deletion strains, locus YKL085W, strain MDH1, active compounds read low 0.994 | S. cerevisiae deletion strains, locus YKL160W, strain elf1, active compounds read low 1.02 | S. cerevisiae deletion strains, locus YKL190W, strain CNB1, active compounds read low 1 | S. cerevisiae deletion strains, locus YKR001C, strain vps1, active compounds read low 1 | S. cerevisiae deletion strains, locus YKR026C, strain gcn3, active compounds read low 1.01 | S. cerevisiae deletion strains, locus YKR091W, strain srl3, active compounds read low 1 | S. cerevisiae deletion strains, locus YLL001W, strain dnm1, active compounds read low 1.01 | S. cerevisiae deletion strains, locus YLL026W, active compounds read low 1.02 | S. cerevisiae deletion strains, locus YLL041C, strain sdh2, active compounds read low 1.01 | S. cerevisiae deletion strains, locus YLR027C, strain aat2, active compounds read low 1.02 | S. cerevisiae deletion strains, locus YLR039C, strain RIC1, active compounds read low 1.05 | S. cerevisiae deletion strains, locus YLR058C, strain SHM2, active compounds read low 0.99 | S. cerevisiae deletion strains, locus YLR102C, strain apc9, active compounds read low 0.986 | S. cerevisiae deletion strains, locus YLR113W, strain HOG1, active compounds read low 0.993 | S. cerevisiae deletion strains, locus YLR221C, strain rsa3, active compounds read low 0.98 | S. cerevisiae deletion strains, locus YLR258W, strain gsy2, active compounds read low 1 | S. cerevisiae deletion strains, locus YLR262C, strain YPT6 (second series), active compounds read low 1.03 | S. cerevisiae deletion strains, locus YLR262C, strain YPT6, active compounds read low 1.08 | S. cerevisiae deletion strains, locus YLR268W, strain sec22, active compounds read low 1.02 | S. cerevisiae deletion strains, locus YLR320W, strain mms22, active compounds read low 1 | S. cerevisiae deletion strains, locus YLR330W, strain CHS5, active compounds read low 0.988 | S. cerevisiae deletion strains, locus YLR342W, strain FKS1 (second series), active compounds read low 0.96 | S. cerevisiae deletion strains, locus YLR342W, strain FKS1, active compounds read low 1.01 | S. cerevisiae deletion strains, locus YLR357W, strain rsc2, active compounds read low 1.04 | S. cerevisiae deletion strains, locus YLR370C, strain arc18, active compounds read low 1.02 | S. cerevisiae deletion strains, locus YLR371W, strain rom2, active compounds read low 0.985 | S. cerevisiae deletion strains, locus YLR384C, strain iki3, active compounds read low 1.01 | S. cerevisiae deletion strains, locus YLR418C, strain cdc73, active compounds read low 1.01 | S. cerevisiae deletion strains, locus YML016C, strain PPZ1, active compounds read low 0.999 | S. cerevisiae deletion strains, locus YML032C, strain rad52, active compounds read low 1 | S. cerevisiae deletion strains, locus YML120C, strain ndi1, active compounds read low 1.03 | S. cerevisiae deletion strains, locus YML124C, strain tub3, active compounds read low 0.993 | S. cerevisiae deletion strains, locus YMR058W, strain fet3, active compounds read low 1.02 | S. cerevisiae deletion strains, locus YMR078C, strain ctf18, active compounds read low 0.992 | S. cerevisiae deletion strains, locus YMR125W, strain sto1, active compounds read low 1 | S. cerevisiae deletion strains, locus YMR129W, active compounds read low 1.01 | S. cerevisiae deletion strains, locus YMR205C, strain PFK2, active compounds read low 1.02 | S. cerevisiae deletion strains, locus YMR223W, strain ubp8, active compounds read low 0.992 | S. cerevisiae deletion strains, locus YMR231W, strain pep5, active compounds read low 1 | S. cerevisiae deletion strains, locus YMR263W, strain SAP30, active compounds read low 1.03 | S. cerevisiae deletion strains, locus YMR307W, strain GAS1, active compounds read low 1.02 | S. cerevisiae deletion strains, locus YNL067W, strain RPL9B, active compounds read low 1.05 | S. cerevisiae deletion strains, locus YNL071W, strain lat1, active compounds read low 1.01 | S. cerevisiae deletion strains, locus YNL128W, strain TEP1, active compounds read low 1.02 | S. cerevisiae deletion strains, locus YNL153C, strain GIM3, active compounds read low 1.02 | S. cerevisiae deletion strains, locus YNL183C, strain NPR1, active compounds read low 0.963 | S. cerevisiae deletion strains, locus YNL209W, strain ssb2, active compounds read low 1.01 | S. cerevisiae deletion strains, locus YNL233W, strain BNI4, active compounds read low 1 | S. cerevisiae deletion strains, locus YNL248C, strain rpa49, active compounds read low 0.978 | S. cerevisiae deletion strains, locus YNL250W, strain rad50, active compounds read low 0.991 | S. cerevisiae deletion strains, locus YNL271C, strain bni1, active compounds read low 0.988 | S. cerevisiae deletion strains, locus YNL298W, strain CLA4, active compounds read low 1 | S. cerevisiae deletion strains, locus YNL307C, strain MCK1, active compounds read low 0.993 | S. cerevisiae deletion strains, locus YNL322C, strain KRE1 (second series), active compounds read low 1.01 | S. cerevisiae deletion strains, locus YNL322C, strain KRE1, active compounds read low 1 | S. cerevisiae deletion strains, locus YNR049C, strain mso1, active compounds read low 1.02 | S. cerevisiae deletion strains, locus YNR052C, strain pop2, active compounds read low 0.974 | S. cerevisiae deletion strains, locus YOL006C, strain TOP1, active compounds read low 1.21 | S. cerevisiae deletion strains, locus YOL012C, strain htz1 1.36 | S. cerevisiae deletion strains, locus YOL147C, strain pex11, active compounds read low 0.993 | S. cerevisiae deletion strains, locus YOR001W, strain rrp6, active compounds read low 1.02 | S. cerevisiae deletion strains, locus YOR061W, strain CKA2, active compounds read low 0.997 | S. cerevisiae deletion strains, locus YOR069W, strain VPS5, active compounds read low 1.07 | S. cerevisiae deletion strains, locus YOR070C, strain gyp1, active compounds read low 1.01 | S. cerevisiae deletion strains, locus YOR080W, strain dia2, active compounds read low 1.02 | S. cerevisiae deletion strains, locus YOR083W, strain WHI5, active compounds read low 1 | S. cerevisiae deletion strains, locus YOR106W, strain vam3, active compounds read low 1.02 | S. cerevisiae deletion strains, locus YOR136W, strain idh2, active compounds read low 0.993 | S. cerevisiae deletion strains, locus YOR144C, strain elg1, active compounds read low 0.992 | S. cerevisiae deletion strains, locus YOR184W, strain ser1, active compounds read low 0.992 | S. cerevisiae deletion strains, locus YOR231W, strain MKK1, active compounds read low 0.993 | S. cerevisiae deletion strains, locus YOR265W, strain rbl2, active compounds read low 1.02 | S. cerevisiae deletion strains, locus YOR270C, strain vph1, active compounds read low 1.02 | S. cerevisiae deletion strains, locus YOR290C, strain snf2, active compounds read low 0.992 | S. cerevisiae deletion strains, locus YOR316C, strain cot1, active compounds read low 0.985 | S. cerevisiae deletion strains, locus YPL051W, strain arl3, active compounds read low 1.01 | S. cerevisiae deletion strains, locus YPL055C, strain LGE1, active compounds read low 1.07 | S. cerevisiae deletion strains, locus YPL078C, strain atp4, active compounds read low 1.02 | S. cerevisiae deletion strains, locus YPL106C, strain sse1, active compounds read low 0.987 | S. cerevisiae deletion strains, locus YPL240C, strain hsp82, active compounds read low 1.01 | S. cerevisiae deletion strains, locus YPL241C, strain CIN2, active compounds read low 1.07 | S. cerevisiae deletion strains, locus YPL256C, strain CLN2, active compounds read low 1 | S. cerevisiae deletion strains, locus YPR119W, strain clb2, active compounds read low 0.992 | S. cerevisiae deletion strains, locus YPR141C, strain kar3, active compounds read low 1 | S. cerevisiae deletion strains, locus YPR163C, strain tif3, active compounds read low 0.996 | S. cerevisiae deletion strains, locus YPR167C, strain met16, active compounds read low 0.989 | S. cerevisiae deletion strains, strain wtn01, active compounds read low 0.999 | S. cerevisiae strains, strain wild type, active compounds read low 0.991

Source: PubChem BioAssay AID1159580 (chemical genetic matrix, 2015)
